uPA surface inh – cell surface uPA generation inhibition; hit rate 0.31% among 330,000; AID 540303; Potency, µM (top dose mostly 38.3 µM), usual class: inhibitors; cell surface uPA generation assay, qHTS; active means well fitted inhibition curve with a large enough effect; inconclusive means small, poorly fitted or top-dose-only effect; inactive means no such curve, though single readings can be large or run the other way; tested in mouse RAW 264.7 cells; further: nearly all actives have a fitted effect of over 55% in size
SMN2 splice enh – enhancers of SMN2 splice variant expression; AID 1458; Potency, µM (series often up to 46.1 µM), usual class: activators; HEK293 SMN2-luciferase splicing reporter, luminescence, 30-36 h; hit rate 2.8% among 210,000; further: nearly all actives have a fitted effect of over 55% in size
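HEK293 cells carry an SMN2 […]–luciferase reporter in which exon 7 inclusion puts luciferase in frame. Cells were plated 10-12 h before compound addition, then incubated 30-36 h at 37C. ONE-Glo luminescence was read; sodium butyrate at 4.5 mM final served as control.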
Rab9 promoter act – Rab9 promoter activation; Potency, µM (titrated, usually from 9.22 µM), actives largely listed as activators; Huh7 Rab9 promoter-luciferase reporter, luminescence, 24 h; hit rate 2.8% among 320,000; further: nearly all actives have a fitted effect of over 60% in size
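Huh7 cells stably carrying Rab9 promoter–luciferase reporter, plated 1500 cells/well, compound added after 2 h and incubated 24 h at 37 °C; luciferase luminescence then read after 10 min with detection reagent.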
FLuc modulator – counter-screen for miR-21 project: firefly luciferase inhibitors or activators | P08659 | purified FLuc, Km substrates, luminescence inhibition | Potency, µM (series often up to 57.5 µM), most hits filed as inhibitors | hit rate 6.9% among 360,000 | AID 588342; further: nearly all actives have a fitted effect of over 55% in size
Target sequence (P08659 whole entry, looked up): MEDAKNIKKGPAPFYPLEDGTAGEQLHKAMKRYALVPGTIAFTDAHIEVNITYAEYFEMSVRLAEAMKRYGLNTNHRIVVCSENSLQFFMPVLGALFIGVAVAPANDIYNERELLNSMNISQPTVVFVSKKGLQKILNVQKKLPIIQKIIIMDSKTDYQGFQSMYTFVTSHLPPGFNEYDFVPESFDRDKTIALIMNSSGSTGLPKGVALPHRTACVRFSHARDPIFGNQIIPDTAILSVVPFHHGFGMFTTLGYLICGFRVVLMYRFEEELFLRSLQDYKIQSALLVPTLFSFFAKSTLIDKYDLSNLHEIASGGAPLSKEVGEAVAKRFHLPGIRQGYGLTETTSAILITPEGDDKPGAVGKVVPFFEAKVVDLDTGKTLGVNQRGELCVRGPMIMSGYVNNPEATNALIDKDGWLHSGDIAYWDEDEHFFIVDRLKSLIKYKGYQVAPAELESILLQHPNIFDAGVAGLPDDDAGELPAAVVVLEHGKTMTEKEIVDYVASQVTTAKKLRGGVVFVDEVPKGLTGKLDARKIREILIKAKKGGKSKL
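Biochemical qHTS of compounds, final roughly 60 µM downward over six points, against 10 nM purified firefly luciferase using Km concentrations of substrates (10 uM D-luciferin, 10 uM ATP) in Tris acetate pH 7.5 buffer; luminescence output.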
ELG1 genotoxic – induces genotoxicity in HEK293T cells with luciferase-tagged ELG1; hit rate 1.3% among 330,000; Potency, µM (highest dose often 46 µM), hits mostly activators; AID 504466; HEK293T ELG1-luciferase reporter, luminescence, 16 h; further: nearly all actives have a fitted effect of over 60% in size
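Genotoxicity was scored as increased ELG1-luciferase reporter signal, measured by ONE-Glo luminescence (30 min, room temperature). Compound or vehicle exposure of the HEK293T reporter cells lasted 16 hr at 37°C.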
NPC1 prom act – activates the NPC1 promoter | Potency, µM (titrated, usually from 9.22 µM), hits mostly activators | Huh7 NPC1 promoter luciferase reporter, 24 h | hit rate 2.4% among 320,000; further: nearly all actives have a fitted effect of over 60% in size
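Readout is luciferase luminescence, reflecting NPC1 promoter activation in stably transfected Huh7 cells after 24 h compound exposure at 37 °C in reduced-serum medium with 10% FBS.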
Numbers stand for hits; - = inactive; ? = inconclusive; . = no result given; [ ] = remark or other dose. Rows were chosen to be rich in hits. Some 7.3% of all compounds tested hit in one or more screens of this group. Unless noted, the call rests on the fitted dose curve; in most records, active means well fitted curve in the direction sought with a large enough effect; inconclusive means small, poorly fitted or top-dose-only effect, or another doubt; inactive means no such curve, though single readings can be large; an effect the other way counts as inactive or inconclusive.

SMILES | uPA surface inh | SMN2 splice enh | Rab9 promoter act | FLuc modulator | ELG1 genotoxic | NPC1 prom act
CCN(CC)c1ccc(NC(=O)COC(=O)c2cccs2)cc1 | . | - | - | 12µM | - | -
CCOc1ccc(NC(=S)Nc2cc(-c3ccccc3)[nH]n2)cc1 | - | - | - | 21µM | - | -
Cc1ccc(-c2nc3c(c(SCC(=O)N4CCCCC4)n2)Cc2cc(C)ccc2O3)cc1 | . | - | . | - | . | .
O=C(Nc1nccs1)c1ccc(-c2ccc([N+](=O)[O-])cc2)o1 | - | 12.6µM | 1.41µM | 6.01µM | ? | 1.78µM
CCCCNS(=O)(=O)c1ccc2nc(-c3cccnc3)cc(C(=O)NCCCOC)c2c1 | - | - | - | - | - | -
O=c1ccc(N=Nc2ccccc2)ccc1O | - | . | - | ? | ? | -
COc1cccc2cc(-c3nnc(-c4ccccc4)o3)c(=O)oc12 | - | 11.2µM | 0.501µM | 0.213µM | ? | 0.501µM
CCOc1cc2sc(N3CCC(C(=O)Nc4ccc(C)cc4)CC3)nc2cc1Br | . | 16µM | . | - | . | .
CS(=O)(=O)c1ccc2nc(NC(=O)C3CCCO3)sc2c1 (stereo not given) | - | . | - | - | - | -
Cc1ccc(C)c(N2CCN(C(=O)c3cnn(C(C)(C)C)c3C3CCN(C(=O)OC(C)(C)C)CC3)CC2)c1 | . | . | . | - | . | .
COc1ccc(C(=O)Nc2cccnc2)cc1 | - | - | ? | ? | ? | -
COc1ccccc1CCNC(=O)C(=O)NCC(c1cccs1)S(=O)(=O)c1ccc(C)cc1 (stereo not given) | . | . | . | - | . | .
CCN(CC)CCCNC(=O)c1ccc2nc(N3CCCCC3)sc2c1 | . | - | . | - | . | .
O=C(Nn1c(SCc2cccc([N+](=O)[O-])c2)nc2ccccc2c1=O)c1ccccc1 | - | ? | - | ? | - | -
CNc1ccccc1C(=O)OCC(=O)c1ccc(F)cc1 | . | - | - | 5.36µM | - | -
CCCNC(=O)COC(=O)c1cc(-c2ccc(OC)cc2)nc2ccccc12 | - | - | - | ? | - | -
CCCOc1ccc(-c2nnc(-c3ccco3)o2)cc1 | - | ? | 0.447µM | 0.757µM | ? | 0.501µM
COc1ccccc1NC(=O)CCCC(=O)OCC(=O)c1ccc(F)cc1 | - | . | - | - | - | -
O=C(OCC(=O)N1CCOCC1)c1ccccc1OCc1ccccc1 | - | . | - | 24µM | - | -
Cc1ccc(NC(=O)c2ccc(NS(=O)(=O)c3cccc4cccnc34)cc2)cc1 | - | . | -[1.84 µM] | 17µM | - | -
CCOc1ccccc1NC(=O)Cn1c(=O)n(C(C)C)c(=O)c2oc3ccccc3c21 | . | . | . | - | . | .
O=c1c2ccccc2nnn1CSc1nc2ccccc2[nH]1 | - | 25µM | 2.8µM | 15µM | ? | 3.5µM
CN1CCN(/N=C/c2ccc(OCc3ccccc3)cc2)CC1 | - | . | 2.8µM | 9.5µM | ? | 3.5µM
CCc1ccc(NC(=O)CSc2nc(-c3cccc(OC)c3)nc3c2Cc2c(CO)cnc(C)c2O3)cc1 | . | . | . | - | . | .
CC1Sc2ccc(C(=O)Nc3ccc(S(=O)(=O)N(C)C)cc3)cc2NC1=O (stereo not given) | - | . | - | - | - | -
SMILES | uPA surface inh | SMN2 splice enh | Rab9 promoter act | FLuc modulator | ELG1 genotoxic | NPC1 prom act
Cc1ccc(C2=C/C(=C/c3cccs3)C(=O)O2)cc1 | - | -[1.84 µM] | - | 0.38µM | - | -
CCCN(Cc1ccc(C)cc1)C(=O)c1ccc(CNS(=O)(=O)c2ccc(C(C)=O)cc2)cc1 | - | . | ? | 21µM | - | ?
Cc1ccc(-c2onc3ccc(C(=O)/C=C/N(C)C)cc23)cc1 | - | . | - | 15.1µM | - | -
CC(=O)c1ccc(N2CCN(c3ncnc4onc(-c5ccc(Cl)cc5)c34)CC2)cc1 | . | - | . | - | . | .
Brc1ccc2[nH]c3c(c2c1)CCC3 | - | . | - | - | - | -
Cc1ccc(OCc2cc(C(=O)N3CC4C[C@@H]5CC3C[C@H](C4)C5)no2)cc1C | - | . | 1.41µM | 8.49µM | ? | 3.55µM
Cc1cc(Cl)ccc1OCC(=O)OCC(=O)NCCNC(=O)COC(=O)COc1ccc(Cl)cc1C | - | . | . | . | . | .
COc1cccc(NC(=O)Cn2c(=O)n(CCCCC(=O)NCc3ccccc3Cl)c(=O)c3ccccc32)c1 | . | - | . | - | . | .
O=C(N/N=C/c1c[nH]c2ccccc12)c1ccncc1 | - | - | - | ? | - | -
Cc1ccc(/C=C/C(=O)Nc2cccc3ncccc23)o1 | ? | - | - | ? | - | -
Cc1c(/C=N/NC(=O)c2ccc(O)cc2)c2ccccn2c1C(=O)c1ccc(F)cc1 | - | - | - | ? | - | -

Source: PubChem BioAssay
